High-throughput results from PubChem BioAssay.
A selection: hits, their analogues and other compounds. The true share with any hit is near 9.4%.
AMA1-RON2 inh = qHTS for Inhibitors of AMA1-RON; Towards Development of Antimalarial Drug Lead: Primary Screen; AlphaScreen AMA1-biotinylated RON2 peptide binding; Potency, µM (doses to about 58.2 µM), without a hit: at the highest dose activity change, negative = inhibition, usual class: inhibitors; AID 720542, 2013; 360,000 compounds, 0.2% hits; Plasmodium falciparum AMA1 (3D7) - RON2 peptide interaction;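 also: 0% = vehicle wells and -100% = peptide control; nearly all actives have a fitted effect of over 45% in size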
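AMA1 (3D7) with his tag at 25 nM final met compounds first, then biotinylated RON2 peptide at 25 nM; detection used donor plus acceptor beads, 10 µg/mL apiece, read by AlphaScreen after 30 min at room temperature.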
SARS PLP yeast = qHTS of Yeast-based Assay for SARS-CoV PLP. S. cerevisiae expressing SARS-CoV PLpro, growth rescue. Potency, µM (doses to about 32.9 µM), for inactives: at the highest dose activity, positive = growth rescue, most hits filed as activators. 330,000 compounds, 0.19% hits; calls by dose curve; also: 0% is about no effect; nearly all actives have a fitted effect of over 55% in size
Pf growth 48h = Primary qHTS for delayed death inhibitors of the malarial parasite plastid, 48 hour incubation. P. falciparum luciferase growth in erythrocytes, 48 h. Potency, µM (top dose mostly 28.7 µM), for inactives: top-dose activity change, negative = inhibition, actives largely listed as inhibitors. 310,000 compounds, 5.9% hits. AID 504832, 2011; also: % is scaled to controls: 0 for no effect and ±100 for the full control effect
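In quantitative HTS format, infected erythrocytes bearing luciferase-reporter parasites were treated for a single generation at 37 C. Luminescence after adding detection reagent served as the growth measure.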
Pf growth 96h = Primary qHTS for delayed death inhibitors of the malarial parasite plastid, 96 hour incubation. P. falciparum luciferase reporter growth, 96 h. Potency, µM (doses to about 28.7 µM), for inactives: at the top dose activity change, negative = inhibition, actives largely listed as inhibitors. 320,000 compounds, 6.9% hits; also: % is scaled to controls: 0 for no effect and ±100 for the full control effect
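Parasite growth measured via integrated firefly luciferase reporter in P. falciparum. Infected erythrocytes at 2% hematocrit, 0.05% parasitemia final were treated 96 hours at 37 C under 5% CO2, and luminescence was read.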
Numbers without * were called inactive; ? = inconclusive; / = no result shown; ! = a repeat was not active; [ ] = another dose, or the depositor's remark. Unless noted, calls follow the shape of the dose curve; as a rule, active = well fitted curve in the direction sought with a large enough effect; inconclusive = small, poorly fitted or top-dose-only effect, or another doubt; inactive = no such curve, though single readings can be large; an effect the other way counts as inactive or inconclusive. Potency is read from the fitted curve at half-maximal effect.

SMILES | AMA1-RON2 inh | SARS PLP yeast | Pf growth 48h | Pf growth 96h
Cc1ccc(NC2=C/C(=N\S(=O)(=O)c3cccs3)c3ccccc3C2=O)c(C)c1 | 4.47µM* | -72.3% | 0.0928µM* | 0.0329µM*
CCOc1ccc(CCNC(=O)COC(=O)c2cc(S(=O)(=O)N3CCOCC3)ccc2F)cc1OCC | 8.3% | 2.3% | ? | 13.1µM*
Cc1cccc(-c2oc3ccccc3c2-c2ccc3c(c2)OCO3)c1 | 2.9% | -2.4% | ? | 9.28µM*
COc1ccc(N(CC(=O)N2CCc3ccccc3C2)S(=O)(=O)c2c(C)nn(C)c2C)cc1 | 0.5% | -3.4% | / | 1.17µM*
CC1(C)CC2CC(C)(CN2S(=O)(=O)c2ccc(C(=O)Nc3cccc(S(=O)(=O)N4CCOCC4)c3)cc2)C1 (centres undefined) | -0.9% | 27.3% | 2.94µM* | ?
Cc1ccc2c(c1)c1c(n2CC(O)Cn2c(C)nc3ccccc32)C(=O)CCC1 (centres undefined) | -2.0% | -1.6% | 14.7µM* | 1.8%
CC1(C)NC(=O)N(CC(O)COc2ccccc2-c2ccccc2)C1=O (centres undefined) | -4.4% | 0.7% | 20.0% | -13.4%
CC(C)(C)NC(=O)CSc1nc(Cc2ccccc2)nc2ccccc12 | 5.4% | 20.2% | -16.7% | 13.1µM*
CCc1cc(=O)oc2cc(C)cc(OCC(=O)NCCc3c[nH]c4ccccc34)c12 | 4.3% | -4.8% | 1.85µM* | 2.62µM*
COc1ccc(C(=O)Nn2c(C)nc3ccccc3c2=O)c(OC)c1 | -6.2% | 1.1% | 21.7% | 1.17µM*
O=C(c1ccc(N2CCCC2)c([N+](=O)[O-])c1)N1CCN(S(=O)(=O)c2ccccc2)CC1 | -13.8% | -3.7% | 10.4µM* | ?
CCOC(=O)/C(C#N)=N/Nc1ccccc1C(=O)O | 6.4% | 0.4% | ? | 10.4µM*
CC(=C/c1ccccc1)/C=N/n1c(-c2ccco2)n[nH]c1=S | 48.2% | -31.9% | -8.8% | 9.3%
CCC1COC(c2cccn2Cc2ccccc2Cl)=N1 (centres undefined) | -10.7% | 0.1% | 9.3% | 11.7µM*
O=c1c2ccccc2nc(/C=C/c2ccc([N+](=O)[O-])cc2)n1CCCO | 5.0% | -7.1% | -29.4% | 45.0%
Cc1ccc(C(=O)Nc2ccccc2C(=O)O)cc1S(=O)(=O)NC1CCCCC1 | -2.9% | -2.8% | 2.0% | 0.0%
Cc1ccc(NC(=O)c2ccc(NCCCN3CCC(C)CC3)c([N+](=O)[O-])c2)c(C)c1 | -10.1% | -1.9% | 3.29µM* | ?
O=C(O)c1ccccc1-c1c2cc(Br)c(=O)c(Br)c-2oc2c(Br)c(O)c(Br)cc12 | / | / | -10.6% | ?
CN(C)c1ccnc(Oc2ccc(Cl)cc2)c1C#N | 5.2% | -19.7% | 40.9% | ?
Cn1c(=O)c2c(SCC(=O)NC3CCCC3)nc(CC(C)(C)C)nc2n(C)c1=O | -11.8% | -8.9% | ? | 13.1µM*
O=[N+]([O-])c1ccccc1 | / | / | -7.0% | -5.6%
CC(C)(C)CN1CCN(CCCc2ccccc2)C(CCO)C1 (centres undefined) | -12.6% | 1.5% | ? | ?
O=[N+]([O-])c1ccccc1-c1ccc(/C=N/n2cnnc2)o1 | -11.7% | 2.9% | 9.8% | 50.3%
Cc1noc(C)c1CSc1nnc(-c2ccccc2F)n1CCc1ccccc1 | 0.0% | -1.7% | ? | ?
Cc1cc(-c2nc3ncccc3o2)ccc1NC(=S)NC(=O)c1ccco1 | 13.9% | 0.3% | -15.9% | -0.1%
SMILES | AMA1-RON2 inh | SARS PLP yeast | Pf growth 48h | Pf growth 96h
CN(c1ccccc1C(=O)N1CCN(c2ccccc2F)CC1)S(=O)(=O)c1ccccc1 | 1.4% | -6.1% | -28.6% | 10.4µM*
COc1cccc(-c2cc(C(=O)Nc3c(C)nn(Cc4ccccc4C)c3C)no2)c1 | -4.4% | -22.6% | 5.22µM* | 25.1%
Cc1cc(C(=O)CN2C(=O)NC3(CCCc4ccccc43)C2=O)c(C)n1Cc1ccccc1 (centres undefined) | -11.7% | -2.0% | / | 1.17µM*
C=CCSc1ncccc1C(=O)NCc1ccccc1 | -0.7% | 5.0% | 18.1% | 11.7µM*
COC(=O)c1cc2ccccn2c2c(C(=O)OC)c(C(=O)OC)cc1-2 | -6.2% | 15.4% | / | -9.5%
CC(C)(C)c1ccccc1NC(=O)c1ccc2c(c1)SC1=NS(=O)(=O)CCN12 | 0.4% | -2.1% | ? | ?
CCOC(=O)c1c(C)nc2sc3c(c2c1-c1ccc(OC)cc1)NC(c1ccc(OC)cc1)NC3=O (centres undefined) | 2.9% | -5.3% | ? | 2.62µM*
COc1cc2c(cc1OC)C1O[C@](CCCCN3C(=O)c4ccccc4C3=O)(C2)Oc2cc(C)n(Cc3ccccc3)c(=O)c21 | / | 0.5%[6.58 µM] | ? | 2.39µM*
COCCNC(=O)/C(C#N)=C/C=C/c1ccccc1 | -0.5% | 0.6% | 13.1µM* | ?
CCCCCCCCCn1c2c(c(=N)c3c1CCC3)CCCC2 | 4.8% | -5.2% | ? | 27.4%
COc1ccc(CNC(=O)C2CCN(S(=O)(=O)N3CCC(C)CC3)CC2)c(OC)c1 | -3.5% | / | / | /
CN1C(=O)Cc2cc(S(=O)(=O)N3CCOCC3)ccc21 | -4.3% | -21.5% | -7.7% | 4.65µM*
COC(=O)N=Nc1c(O)n(Cc2ccccc2)c2ccccc12 | -16.4% | -0.5% | -15.8% | 2.5%
COc1ccc(CNS(=O)(=O)c2cc(Br)cc3c2N(C(C)=O)C(C)C3)cc1 (centres undefined) | -3.7% | -2.2% | -8.3% | 4.15µM*
CCN1CCCC1CNC(=O)c1cc2c(C)nc3ccccc3c2o1 (centres undefined) | -22.8% | 8.3% | 9.28µM* | ?
C=C(C)Cn1c(CCNC(=O)c2ccco2)nc2ccccc21 | 0.0% | 0.7% | -3.1% | -17.8%
CC1(C)CC(Nc2ccc(Nc3ccccc3)cc2)CC(C)(C)N1 | -23.3% | -5.3% | 3.29µM* | 7.38µM*
S=C(NCCc1ccccc1)NCCc1ccccc1 | -4.1% | -33.8% | 58.3% | 8.4%
CC(C)CC1NC(=O)c2cc3ccccc3cc2-n2c1nc1cc(Cl)ccc1c2=O (centres undefined) | -15.6% | / | / | /
C=CCNC(=O)c1ccccc1NS(=O)(=O)c1ccc(SC)cc1 | 2.0% | 2.1% | -9.4% | /
CC(C)(C)NC(=O)CSc1nc2ccccc2c(=O)[nH]1 | -8.9% | 1.4% | 11.7µM* | 77.1%
N#Cc1ccc(-c2cn(-c3ccccc3)c3[n+]2CCCS3)cc1 | -21.4% | 1.9% | ? | ?
CC(=O)Nc1ccc(NC(=O)/C(=C/c2ccco2)NC(=O)c2ccccc2)cc1 | 10.8% | -1.1% | 10.4% | ?
CCCCNS(=O)(=O)c1ccc(S(=O)(=O)NCc2ccncc2)cc1 | 1.2% | 6.8% | 2.2% | -27.6%
